{"source": "paper PMC5515408", "about": "“Sequence-specific DNA binding by MYC/MAX to low-affinity non-E-box motifs”", "note": "The full ranking holds about 4,500 sequences; the median of “log2 normalized fluorescence” is about -0.34, and the highest 2% start at about 3.3. This excerpt belongs to a sample that is enriched for the highest values.", "data": [{"biological_target": "MAX:MAX (p21) (human, UniProt P61244-2 1-151)", "sequence (P61244 other isoform, or with tags, fused parts or gaps)": "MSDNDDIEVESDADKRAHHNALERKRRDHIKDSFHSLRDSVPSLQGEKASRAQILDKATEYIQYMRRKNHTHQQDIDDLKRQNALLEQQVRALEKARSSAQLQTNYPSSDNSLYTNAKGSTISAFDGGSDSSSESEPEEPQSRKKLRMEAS", "test": "protein-binding microarray (anti-MAX antibody); PBM: 15 mM Tris-HCl pH 7.5, 100 mM KCl, 0.075% NP40, 7.5 mM beta-mercaptoethanol, 375 ng/ul BSA, 8 ng/ul poly(dA-dT):(dA-dT), 550 ng complex, 60 min, room tempe; high values mean tight binding", "conditions": "protein: recombinant; tags: 6xHis; chain copies: 2; label: 3' end of printed strand (linker) attached to glass slide; dsDNA, one strand shown", "summary_of_the_method": "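For each of ~5000 unique double-stranded 12-nt sequences, spotted in triplicate on a custom Agilent glass array, binding of His-tagged human MYC:MAX or MAX:MAX dimers is reported as log2 normalized fluorescence. The dimers (550 ng, E. coli-expressed) were incubated for 60 min at room temperature in Tris-KCl buffer, pH 7.5, with NP40, BSA and poly(dA-dT) competitor. Detection used anti-MAX and secondary antibodies with a 543 nm scan.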", "values": [{"sequence": "CCGGCTGAGGCGGCGTATTAATAGCTAAGATTACTATATCGACG", "binding signal": "-0.641 log2 normalized fluorescence"}, {"sequence": "CCGGCTGACACGTGCTCTTAATAGCTAAGATTACTATATCGACG", "binding signal": "3.24 log2 normalized fluorescence"}, {"sequence": "CCGGCCGACACGCGGTTTTAATAGCTAAGATTACTATATCGACG", "binding signal": "3.18 log2 normalized fluorescence"}, {"sequence": "CCGGCTTACACGTGCTATTAATAGCTAAGATTACTATATCGACG", "binding signal": "3.57 log2 normalized fluorescence"}, {"sequence": "CCGGCAGACATGTGGTGTTAATAGCTAAGATTACTATATCGACG", "binding signal": "3.1 log2 normalized fluorescence"}, {"sequence": "CCGGCTGAATGGGCGTATTAATAGCTAAGATTACTATATCGACG", "binding signal": "0.274 log2 normalized fluorescence"}, {"sequence": "CCGGCCGACGCGTGGTATTAATAGCTAAGATTACTATATCGACG", "binding signal": "3.33 log2 normalized fluorescence"}, {"sequence": "CCGGCTGACACGTTGTCTTAATAGCTAAGATTACTATATCGACG", "binding signal": "3.12 log2 normalized fluorescence"}, {"sequence": "CCGGCTGACTAATGGTATTAATAGCTAAGATTACTATATCGACG", "binding signal": "-0.355 log2 normalized fluorescence"}, {"sequence": "CCGGCTGACACGTGTGGTTAATAGCTAAGATTACTATATCGACG", "binding signal": "3.39 log2 normalized fluorescence"}, {"sequence": "CCGGCTGAACCCTGGTATTAATAGCTAAGATTACTATATCGACG", "binding signal": "-0.595 log2 normalized fluorescence"}, {"sequence": "CCGGCTGATGTTTTGTATTAATAGCTAAGATTACTATATCGACG", "binding signal": "-0.281 log2 normalized fluorescence"}, {"sequence": "CCGGCTTACACGTGATATTAATAGCTAAGATTACTATATCGACG", "binding signal": "3.31 log2 normalized fluorescence"}, {"sequence": "CCGGCTGACACGTGTACTTAATAGCTAAGATTACTATATCGACG", "binding signal": "3.15 log2 normalized fluorescence"}, {"sequence": "CCGGCCGACACGTGCTTTTAATAGCTAAGATTACTATATCGACG", "binding signal": "3.21 log2 normalized fluorescence"}, {"sequence": "CCGGCTGAGTTACGGTATTAATAGCTAAGATTACTATATCGACG", "binding signal": "-0.516 log2 normalized fluorescence"}, {"sequence": "CCGGCTGACACATGGTTTTAATAGCTAAGATTACTATATCGACG", "binding signal": "3.37 log2 normalized fluorescence"}, {"sequence": "CCGGCTGACACGCCATATTAATAGCTAAGATTACTATATCGACG", "binding signal": "2.41 log2 normalized fluorescence"}, {"sequence": "CCGGCTTATACGTGATATTAATAGCTAAGATTACTATATCGACG", "binding signal": "0.467 log2 normalized fluorescence"}, {"sequence": "CCGGCTGAGGACATGTATTAATAGCTAAGATTACTATATCGACG", "binding signal": "0.549 log2 normalized fluorescence"}, {"sequence": "CCGGCTGAACGTACGTATTAATAGCTAAGATTACTATATCGACG", "binding signal": "-0.307 log2 normalized fluorescence"}, {"sequence": "CCGGCTTACACGTGGTTTTAATAGCTAAGATTACTATATCGACG", "binding signal": "3.22 log2 normalized fluorescence"}, {"sequence": "CCGGCTGAAGAGAGGTATTAATAGCTAAGATTACTATATCGACG", "binding signal": "-0.631 log2 normalized fluorescence"}, {"sequence": "CCGGCATTCACGTGGTATTAATAGCTAAGATTACTATATCGACG", "binding signal": "3.26 log2 normalized fluorescence"}, {"sequence": "CCGGCAGACACGAGGTATTAATAGCTAAGATTACTATATCGACG", "binding signal": "3.44 log2 normalized fluorescence"}, {"sequence": "CCGGCTAACACGTCGTATTAATAGCTAAGATTACTATATCGACG", "binding signal": "2.38 log2 normalized fluorescence"}, {"sequence": "CCGGCTGGCACGTGGGATTAATAGCTAAGATTACTATATCGACG", "binding signal": "3.64 log2 normalized fluorescence"}, {"sequence": "CCGGCTGACACGTGATGTTAATAGCTAAGATTACTATATCGACG", "binding signal": "3.13 log2 normalized fluorescence"}, {"sequence": "CCGGCTGTCACGTGGAATTAATAGCTAAGATTACTATATCGACG", "binding signal": "3.19 log2 normalized fluorescence"}, {"sequence": "CCGGCTGACAACTTGTATTAATAGCTAAGATTACTATATCGACG", "binding signal": "-0.311 log2 normalized fluorescence"}, {"sequence": "CCGGCTGACACGTGCGATTAATAGCTAAGATTACTATATCGACG", "binding signal": "3.02 log2 normalized fluorescence"}, {"sequence": "CCGGCTATTACGTGGTATTAATAGCTAAGATTACTATATCGACG", "binding signal": "1.27 log2 normalized fluorescence"}, {"sequence": "CCGGCGCCCACGTGGTATTAATAGCTAAGATTACTATATCGACG", "binding signal": "3.43 log2 normalized fluorescence"}, {"sequence": "CCGGCTGACCTGCTGTATTAATAGCTAAGATTACTATATCGACG", "binding signal": "0.214 log2 normalized fluorescence"}, {"sequence": "CCGGCCGACATGTGGTGTTAATAGCTAAGATTACTATATCGACG", "binding signal": "3.43 log2 normalized fluorescence"}, {"sequence": "CCGGCTGACACGTTATATTAATAGCTAAGATTACTATATCGACG", "binding signal": "2.87 log2 normalized fluorescence"}, {"sequence": "CCGGCCGCCACGTGGTATTAATAGCTAAGATTACTATATCGACG", "binding signal": "3.32 log2 normalized fluorescence"}, {"sequence": "CCGGCTAGCACGTGTTTTTAATAGCTAAGATTACTATATCGACG", "binding signal": "3.52 log2 normalized fluorescence"}, {"sequence": "CCGGCTGACCACAAGTATTAATAGCTAAGATTACTATATCGACG", "binding signal": "1.12 log2 normalized fluorescence"}, {"sequence": "CCGGCTGATCTCACGTATTAATAGCTAAGATTACTATATCGACG", "binding signal": "-0.038 log2 normalized fluorescence"}, {"sequence": "CCGGCACCCACGTGGTATTAATAGCTAAGATTACTATATCGACG", "binding signal": "3.35 log2 normalized fluorescence"}, {"sequence": "CCGGCTGAAGGCAAGTATTAATAGCTAAGATTACTATATCGACG", "binding signal": "-0.39 log2 normalized fluorescence"}, {"sequence": "CCGGCTGACACGTGTCGTTAATAGCTAAGATTACTATATCGACG", "binding signal": "3.18 log2 normalized fluorescence"}, {"sequence": "CCGGCTGACACGTGCCCTTAATAGCTAAGATTACTATATCGACG", "binding signal": "3.16 log2 normalized fluorescence"}, {"sequence": "CCGGCTGAACAATCGTATTAATAGCTAAGATTACTATATCGACG", "binding signal": "-0.744 log2 normalized fluorescence"}, {"sequence": "CCGGCAAACACGTGGTATTAATAGCTAAGATTACTATATCGACG", "binding signal": "3.01 log2 normalized fluorescence"}, {"sequence": "CCGGCTGCGACGTGGTATTAATAGCTAAGATTACTATATCGACG", "binding signal": "2.27 log2 normalized fluorescence"}, {"sequence": "CCGGCTGACACGTGCGTTTAATAGCTAAGATTACTATATCGACG", "binding signal": "3.25 log2 normalized fluorescence"}, {"sequence": "CCGGCTTACACATGCTATTAATAGCTAAGATTACTATATCGACG", "binding signal": "3.23 log2 normalized fluorescence"}, {"sequence": "CCGGCTTGCACGTGGTTTTAATAGCTAAGATTACTATATCGACG", "binding signal": "3.23 log2 normalized fluorescence"}, {"sequence": "CCGGCTGACCCGTCGTATTAATAGCTAAGATTACTATATCGACG", "binding signal": "-0.382 log2 normalized fluorescence"}, {"sequence": "CCGGCTGAGAGCGCGTATTAATAGCTAAGATTACTATATCGACG", "binding signal": "-0.456 log2 normalized fluorescence"}, {"sequence": "CCGGCTGACACGCGGTCTTAATAGCTAAGATTACTATATCGACG", "binding signal": "3.32 log2 normalized fluorescence"}, {"sequence": "CCGGCTGACACGTTAGATTAATAGCTAAGATTACTATATCGACG", "binding signal": "2.59 log2 normalized fluorescence"}, {"sequence": "CCGGCTGAGTGGATGTATTAATAGCTAAGATTACTATATCGACG", "binding signal": "0.0423 log2 normalized fluorescence"}, {"sequence": "CCGGCTAACACGTGATATTAATAGCTAAGATTACTATATCGACG", "binding signal": "3.18 log2 normalized fluorescence"}, {"sequence": "CCGGCTGACACGTTACATTAATAGCTAAGATTACTATATCGACG", "binding signal": "3.06 log2 normalized fluorescence"}, {"sequence": "CCGGCTGATGTTGAGTATTAATAGCTAAGATTACTATATCGACG", "binding signal": "-0.163 log2 normalized fluorescence"}, {"sequence": "CCGGCTCCCACCTGGTATTAATAGCTAAGATTACTATATCGACG", "binding signal": "2.61 log2 normalized fluorescence"}, {"sequence": "CCGGCTGACACGTGGCCTTAATAGCTAAGATTACTATATCGACG", "binding signal": "3.37 log2 normalized fluorescence"}, {"sequence": "CCGGCGAACACGTAGTATTAATAGCTAAGATTACTATATCGACG", "binding signal": "2.25 log2 normalized fluorescence"}, {"sequence": "CCGGCTGATGAACAGTATTAATAGCTAAGATTACTATATCGACG", "binding signal": "-0.468 log2 normalized fluorescence"}, {"sequence": "CCGGCTGAGTCGAGGTATTAATAGCTAAGATTACTATATCGACG", "binding signal": "-0.576 log2 normalized fluorescence"}, {"sequence": "CCGGCTGACCCAGTGTATTAATAGCTAAGATTACTATATCGACG", "binding signal": "-0.0826 log2 normalized fluorescence"}, {"sequence": "CCGGCTGGCACGTGGCATTAATAGCTAAGATTACTATATCGACG", "binding signal": "3.03 log2 normalized fluorescence"}, {"sequence": "CCGGCTGACACGTGGACTTAATAGCTAAGATTACTATATCGACG", "binding signal": "3.07 log2 normalized fluorescence"}, {"sequence": "CCGGCTGACACGTGTTATTAATAGCTAAGATTACTATATCGACG", "binding signal": "3.29 log2 normalized fluorescence"}, {"sequence": "CCGGCTTACACATGGTATTAATAGCTAAGATTACTATATCGACG", "binding signal": "3.16 log2 normalized fluorescence"}]}]}
